Measured values as given in PubChem BioAssay AID1851 (National Center for Advancing Translational Sciences (NCATS), 2009).
Screen size: about 16,000 compounds; about 5,100 (32%) were called active. Inconclusive results (about 25%) are left out. The list shows a part of the results. Unmarked numbers belong to inactive results. Calls come from the whole dose curve; as a rule, active = well fitted curve in the direction sought with a large enough effect; inconclusive = small, poorly fitted or top-dose-only effect, or effect the other way; inactive = no such curve, though single readings can be large or run the other way.

The molecules below were run against Cytochrome P450 3A4 (Homo sapiens) (UniProt P08684) (assay: Cytochrome panel assay with activity outcomes). Settings: recombinant CYP, pro-luciferin dealkylation, luminescence, p450-cyp3a4; series mostly up to 57.1 µM; activity, negative = inhibition: at the top concentration.
Cytochrome P450 3A4 (Homo sapiens), sequence (P08684 whole entry, looked up): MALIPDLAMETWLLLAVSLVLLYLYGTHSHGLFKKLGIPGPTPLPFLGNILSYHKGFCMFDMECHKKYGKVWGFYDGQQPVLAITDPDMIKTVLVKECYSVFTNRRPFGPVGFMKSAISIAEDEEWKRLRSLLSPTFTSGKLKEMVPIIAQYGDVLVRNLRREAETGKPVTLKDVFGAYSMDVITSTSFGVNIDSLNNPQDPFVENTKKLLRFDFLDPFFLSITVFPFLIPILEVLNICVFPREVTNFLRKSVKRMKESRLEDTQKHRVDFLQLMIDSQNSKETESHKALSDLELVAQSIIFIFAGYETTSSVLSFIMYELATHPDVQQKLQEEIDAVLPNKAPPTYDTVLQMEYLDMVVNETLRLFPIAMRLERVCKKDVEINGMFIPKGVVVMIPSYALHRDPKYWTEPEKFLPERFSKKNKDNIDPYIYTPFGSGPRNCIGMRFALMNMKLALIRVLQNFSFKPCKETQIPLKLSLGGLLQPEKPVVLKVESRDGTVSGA
% is set by controls: 0 for no effect and ±100 for the full control effect.

Compound	activity, negative = inhibition	AC50
Cc1ccccc1NC(=O)CSc1nc(N2CCCCC2)nc(N2CCCCC2)n1	–	2 µM (active)
O=C(Nc1ccc(Cl)cc1)OCc1cc(-c2ccccc2Cl)on1	28.2% [at 2.29 µM]	–
COc1ccccc1CNc1ncnc2ccc(-c3ccc(C(=O)N(C)C)cc3)cc12	–	10 µM (active)
COc1ccc2[nH]cc(CCNc3ncncc3-c3ccccc3CN(C)C)c2c1	–	0.631 µM (active)
COc1ccccc1-c1cc(C(F)(F)F)nc(S(=O)(=O)CCCC(=O)NC(C)C)n1	–	12.6 µM (active)
COc1ccc(-c2nc3cnc(Nc4ccccc4)nc3n(Cc3cccs3)c2=O)cc1	-23%	–
Cc1ccc(NC(=O)c2ccccc2C(=O)O)cc1C	-9.2% [at 11.4 µM]	–
CCOC(=O)c1cccc(C(=O)OCC)n1	-1.92%	–
C1CCc2c(nc3nnnn3c2NC2CCCC2)C1	-17.9%	–
CCCCCSc1nnc(C)c(=O)[nH]1	–	inactive
CCn1c2ccccc2c2cc(NS(=O)(=O)c3ccccc3C)ccc21	–	1 µM (active)
Cc1ccccc1OCCNC(=O)c1ccccc1Sc1ccccc1C#N	–	14.1 µM (active)
Nc1ncnc2c1ncn2[C@H]1O[C@@H](C(=O)OCCO)[C@@H](O)[C@H]1O	-12.9% [at 11.4 µM]	–
CNC[C@H](O)[C@H](O)[C@H](O)[C@H](O)CO	-7.18% [at 25.6 µM]	–
CCCn1c2c(c(O)c(C(=O)NCc3ccccc3)c1=O)CCCC2	–	17.8 µM (active)
Cc1cccc(CNc2ccnc(-c3ccc(C(=O)N(C)C)cc3)n2)c1	–	3.16 µM (active)
CC(=O)N1CCC(=O)N(C(C)C)c2ccccc21	7.06%	–
Cn1c(C(F)(F)F)nc2c(=O)oc3ccccc3c21	-20.1%	–
FC(F)(F)c1nnc(-c2ccccc2)nc1Sc1ccccc1	-29.6%	–
CCc1c(O)c2c(c(O)c1C(C)=O)C(=O)c1c(cc(O)c(C(=O)O)c1C(=O)O)C2=O	2.06% [at 11.4 µM]	–
COc1cccc(OC)c1OCCCN1CCOCC1	-7.58%	–
COc1ccc(Cn2nnnc2C(c2ccccc2Cl)N2CCC(C(N)=O)CC2)cc1 (stereo not drawn)	–	12.6 µM (active)
COc1cc2c3cc1Oc1cc(ccc1O)C[C@@H]1c4c(cc(OC)c(O)c4Oc4ccc(cc4)C[C@H]3[N+](C)(C)CC2)CC[N+]1(C)C	0.655% [at 11.4 µM]	–
O=C(NCc1ccc(Cl)cc1)c1ccc(Cl)cc1[N+](=O)[O-]	–	12.6 µM (active)

Compound	activity, negative = inhibition	AC50
Cn1cc(/C=C2/SC(=O)N(CC(=O)Nc3ccc4c(c3)OCO4)C2=O)c2ccccc21	–	0.2 µM (active)
CC(C)OCCCn1c(=S)[nH]c2ncccc2c1=O	-15.3%	–
CS(=O)(=O)c1nc2ccccc2n1Cc1ccccc1	8.52%	–
O=C(c1ccccc1)N(Cc1ccco1)C1CCS(=O)(=O)C1 (stereo not drawn)	–	inactive
Clc1ccc(-c2nnc(-c3ccco3)o2)cc1	1.16% [at 11.4 µM]	–
Clc1ccc(COc2ccccn2)cc1Cl	-7.19% [at 2.29 µM]	–
CC(C(=O)Nc1ccccc1Sc1ccccc1)N(c1ccccc1)S(C)(=O)=O (stereo not drawn)	–	5.01 µM (active)
N[C@H](CCCC(=O)O)C(=O)O	-2.17%	–
C=CC[C@@H]1C=C[C@H](O/N=C2\c3cc(OC)ccc3O[C@H](c3cccc(OC)c3)[C@H]2O)[C@H](CO)O1	-80.3% [at 11.4 µM]	–
COc1ccc(CC(=O)N2CCN(c3ccc(C4=NNC(=O)CC4C)cc3)CC2)cc1 (stereo not drawn)	-9.27% [at 2.29 µM]	–
COc1ccc(-n2c(=O)cnc3cnc(OC)nc32)cc1	-17.2%	–
c1ccc(CCNc2ccccn2)nc1	-14.6% [at 11.4 µM]	–
Cc1nn(-c2ccc(F)cc2)c(Cl)c1/C=C(\CCC(=O)O)c1nc2ccccc2s1	21.6%	–
COc1ccc(Nc2ncc(C(=O)N3CCN(c4ccc(F)cc4)CC3)c3ccccc23)cc1	-5.25% [at 2.29 µM]	–
O=C(c1cc(C(F)(F)F)cc(C(F)(F)F)c1)N1CCC2(CC1)CN(c1ccccn1)C2	-15.9%	–
Cc1cc(C(=O)N[C@@H](c2ccccc2)[C@]2(C)C[C@H]2[C@@H](C)C(=O)Nc2ccc3ccccc3c2)n(C)n1	–	0.794 µM (active)
Cc1ccc(S(=O)(=O)NC(=O)OC23COCN2COC3)cc1	-8.25% [at 11.4 µM]	–
Cc1ccc(S(=O)(=O)O/N=C2/CCCc3occc32)cc1	1.14%	–
Nc1nc2c(c(=O)[nH]1)CN(c1ccc(S(N)(=O)=O)cc1)CN2	-4.97% [at 11.4 µM]	–
CC[C@H](Cc1c(I)cc(I)c(N)c1I)C(=O)O	-23.4% [at 25.6 µM]	–
Cc1cccc(C)c1OC1(c2ccccc2)OC(=O)c2ccccc21 (stereo not drawn)	–	8.91 µM (active)
N#Cc1ccc(C(c2nnnn2Cc2ccccc2)N2CCCC2)cc1 (stereo not drawn)	–	7.94 µM (active)
CCCCCCCCN1C(=O)N(C)C(N(O)C(=O)NC)C1(C)C (stereo not drawn)	–	6.31 µM (active)
O=C1O[C@H](CN2CCOCC2)CN1/N=C\c1ccc([N+](=O)[O-])o1	-6.03% [at 25.6 µM]	–

Compound	activity, negative = inhibition	AC50
CCOc1c2ccc(C(=O)NCCCCc3ccccc3)cc2nn1C	-28.7%	–
O=C(Nc1cccc(F)c1)N1CCCC2(CCN(C(=O)c3ccncc3)CC2)C1	–	6.31 µM (active)
Cc1cn([C@H]2C[C@H](O)[C@@H](COC(N)=O)O2)c(=O)[nH]c1=O	-22.2% [at 11.4 µM]	–
O=c1c(-c2cc(F)cc(F)c2)nc2cnc(N3CCNCC3)nc2n1Cc1cccs1	–	10 µM (active)
COc1ccc(C(=O)N2CCC3(CCCN(Cc4cc(C(F)(F)F)cc(C(F)(F)F)c4)C3)CC2)cc1	–	10 µM (active)
Cn1c(-c2ccc3c(c2)OCO3)cnc1NCc1ccccc1	–	7.94 µM (active)
Cc1ccc2cc3cc(C(=O)N4CCCCC4C)oc3nc2c1 (stereo not drawn)	–	12.6 µM (active)
C[C@]1(O)CC[C@H]2[C@H]3CC=C4N5CCN=C5CC[C@@]4(C)[C@H]3CC[C@@]21C	-12.7% [at 11.4 µM]	–
CCC[C@@H]1C[C@@]1(CCC)C(NC(=O)c1ccco1)c1ccc(Cl)cc1 (stereo partly drawn)	–	12.6 µM (active)
CC(NC(=O)Cn1cnc([N+](=O)[O-])n1)c1ccccc1 (stereo not drawn)	0.0886%	–
COC(=O)c1ccc(C2C(Oc3ccccc3)C(=O)N2CCc2ccc(OC)c(OC)c2)cc1 (stereo not drawn)	–	2.82 µM (active)
CN(Cc1ccco1)c1ncnc2ccc(-c3cccc(NS(C)(=O)=O)c3)cc12	–	5.01 µM (active)
CC(=O)c1c(N2CCC(C(N)=O)CC2)nc(=S)n(-c2ccccc2)c1C	28.2% [at 2.29 µM]	–
C/C(=N/NC(=O)c1cccs1)c1ccc(NC(=O)COc2ccc(Cl)cc2Cl)cc1	-10.1% [at 2.29 µM]	–
CCOC(=O)CCc1c(C)nc2ncnn2c1C	-3.42%	–
COc1ccc2c(c1)CCC1[C@@H]2CCC2(C)[C@@H](NCCCCCCN3C(=O)C=CC3=O)CC[C@@H]12 (stereo partly drawn)	3.28%	–
COc1ccccc1COC(=O)Nc1c(C)nn(C)c1Cl	–	15.8 µM (active)
COc1ccc(C(=O)Nc2cccc(-c3cnc4ccccc4n3)c2)cc1	–	2.51 µM (active)
COc1cccc(Cn2c(=O)c(-c3ccccc3)nc3cnc(N4CCNCC4)nc32)c1	–	20 µM (active)
O=C(O)CC[P+](c1ccccc1)(c1ccccc1)c1ccccc1	9.68% [at 11.4 µM]	–
CC(c1ccc(Cl)cc1)n1c(-c2ccc3ccccc3n2)n[nH]c1=S (stereo not drawn)	–	7.94 µM (active)
Cc1[nH]c2ccccc2c1CCNC(=O)c1ccc2c(c1[N+](=O)[O-])C(=O)c1ccccc1C2=O	–	8.91 µM (active)
Cc1ccc(C2Nc3ccccc3C(=O)N2Cc2ccco2)cc1 (stereo not drawn)	–	14.1 µM (active)
Cc1cc(Cl)nc(NC(=O)CSc2ccc(Cl)cc2)n1	-7.2% [at 11.4 µM]	–

Compound	activity, negative = inhibition	AC50
NC(=S)Nc1ccc(Oc2ccc(NC(N)=S)cc2)cc1	–	4.47 µM (active)
O=C(O)c1cccc(C(=O)O)c1S(=O)Cc1ccccc1 (stereo not drawn)	-7.75% [at 11.4 µM]	–
CN(C)CCCN1CCC2(CCC(C(C)(C)C)CC2)CC1	1.95% [at 11.4 µM]	–
O=S(=O)(Nc1cccnc1Cl)c1ccc2c(c1)OCCO2	7.34% [at 2.29 µM]	–
COc1ccc(NC(=O)c2ccc(COc3ccccc3)o2)cc1	–	22.4 µM (active)
O=C(c1ccc(N2CCCCC2)c([N+](=O)[O-])c1)N(Cc1ccccc1)c1ccccn1	–	3.55 µM (active)
CCN1C(=O)[C@H]2[C@H]3[C@H](O)[C@H](O)C/C(=N/O[C@@H](C)c4cn([C@H]5COC[C@H]5O)nn4)[C@@H]3CC[C@@H]2C1=O	-18.4% [at 11.4 µM]	–
Cc1ccc(Oc2ccccc2/C=C2\SC(=O)N(C)C2=O)cc1	–	14.1 µM (active)
COCCNC(=O)COC(=O)/C=C/c1cnc2ccccc2n1	-3.34% [at 2.29 µM]	–
Cc1nn(-c2ccccc2)c(Cl)c1C(=O)Nc1c(C)n(C)n(-c2ccccc2)c1=O	-15.6%	–
Cc1ccc(-n2nc3ccc(NC(=O)c4ccc5c(c4)OCO5)cc3n2)cc1	–	8.91 µM (active)
Cc1ccc(OC(=O)c2ccc(N3CCOCC3)c([N+](=O)[O-])c2)cc1	19.3%	–
C=CCNC(=O)C1CCN(S(=O)(=O)CC)CC1	3.37%	–
NCCCCCCCCCCN	3.58%	–
C=CCNC(=O)c1ccc(Cn2c(=S)[nH]c3cc4c(cc3c2=O)OCO4)cc1	–	7.94 µM (active)
COc1ccc(-c2cc(C(=O)NCc3cccnc3)no2)cc1OC	–	2.51 µM (active)
COc1cc(C)c(Br)cc1S(=O)(=O)NCc1ccccc1	-0.507%	–
Cc1cccc(CNc2ncncc2-c2ccc3c(c2)OCO3)c1	–	0.251 µM (active)
Cc1ccc(-c2ccc(/C=N/N3C(=O)C4C5C=CC(C6CC56)C4C3=O)o2)c([N+](=O)[O-])c1 (stereo not drawn)	–	2.24 µM (active)
COCCn1c(=O)c(-c2ccccc2)nc2cnc(Nc3cccc(OC)c3)nc21	-26.2%	–
CN(C)C(=O)c1ccc(-c2cc(Nc3ccccc3)ncn2)cc1	11.3%	–
